Laboratory results as given in PubChem BioAssay AID1159580 (chemical genetic matrix, 2015).
Values joined by “and” are separate entries in the source; they are usually repeats but may differ in a detail not shown here. Equal entries are not always repeated. Among all 5,500 compounds or so, about 2,000 (36%) were called active. Inconclusive results (about 18%) are left out. Rule as the data show it: active = normalized growth mostly below about 0.91 (no sharp cut-off); inconclusive = no clear call, values can overlap the other calls; inactive = mostly above about 0.92. Some of the results follow.

Assay: chemical genetic growth profiling, strain panel (AID 1159580);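 also: tested at 20 µM; growth read once vehicle control cultures reached saturation at 30 °C; 1 = growth at the plate median or of vehicle wells; lower values mean less growth of the strain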
Settings: S. cerevisiae deletion strains, growth OD

Measured: normalized growth

O=P1(N(CCCl)CCCl)NCCCO1 (stereo not given)
inactive: locus YAL013W, strain DEP1, active compounds read low 0.998 and 0.974 | locus YAL021C, strain ccr4, active compounds read low 0.995 | locus YAL026C, strain drs2, active compounds read low 0.981 | locus YAL030W, strain snc1, active compounds read low 1.01 | locus YAL040C, strain CLN3, active compounds read low 0.973 | locus YBL061C, strain skt5, active compounds read low 1.01 | locus YBR009C, strain hhf1, active compounds read low 1.01 | locus YBR021W, strain FUR4, active compounds read low 1.02 | locus YBR023C, strain chs3, active compounds read low 1.02 | locus YBR171W, strain sec66, active compounds read low 1 | locus YBR229C, strain ROT2, active compounds read low 1 | locus YBR231C, strain swc5, active compounds read low 0.995 | locus YBR279W, strain paf1, active compounds read low 1 | locus YCL011C, strain gbp2, active compounds read low 1.01 | locus YCL016C, strain dcc1, active compounds read low 1.04 | locus YCL029C, strain bik1, active compounds read low 1.03 | locus YCL061C, strain MRC1 (second series), active compounds read low 1 | locus YCL061C, strain MRC1, active compounds read low 1 | locus YCL069W, strain vba3, active compounds read low 0.995 | locus YCR088W, strain abp1, active compounds read low 1 | locus YDL005C, strain med2, active compounds read low 0.99 | locus YDL035C, strain GPR1, active compounds read low 1.02 | locus YDL040C, strain nat1, active compounds read low 0.998 | locus YDL074C, strain BRE1, active compounds read low 1.03 | locus YDL101C, strain DUN1, active compounds read low 1.01 | locus YDL185W, strain tfp1, active compounds read low 1.01 | locus YDL192W, strain arf1, active compounds read low 1.03 | locus YDR001C, strain nth1, active compounds read low 0.992 | locus YDR069C, strain doa4, active compounds read low 1 | locus YDR101C, strain arx1, active compounds read low 1.02 | locus YDR137W, strain rgp1, active compounds read low 1.01 | locus YDR150W, strain NUM1, active compounds read low 0.996 | locus YDR159W, strain sac3, active compounds read low 0.99 | locus YDR162C, strain NBP2, active compounds read low 1.01 | locus YDR195W, strain ref2 0.977 | locus YDR297W, strain sur2, active compounds read low 1.03 | locus YDR318W, strain mcm21, active compounds read low 1.03 | locus YDR334W, strain swr1, active compounds read low 0.994 | locus YDR335W, strain msn5, active compounds read low 1.01 | locus YDR363W, strain ESC2, active compounds read low 0.962 | locus YDR388W, active compounds read low 1.02 | locus YDR392W, strain spt3, active compounds read low 0.941 | locus YDR502C, strain sam2, active compounds read low 1.06 | locus YEL003W, strain gim4, active compounds read low 0.991 | locus YEL037C, strain rad23, active compounds read low 0.984 | locus YEL061C, strain CIN8 (second series), active compounds read low 0.98 | locus YEL061C, strain CIN8, active compounds read low 1 | locus YER002W, strain NOP16, active compounds read low 1.01 | locus YER015W, strain faa2, active compounds read low 1.02 | locus YER016W, strain bim1, active compounds read low 0.997 | locus YER110C, active compounds read low 1.05 | locus YER111C, strain swi4, active compounds read low 0.995 | locus YER155C, strain BEM2 (second series), active compounds read low 0.936 | locus YER155C, strain BEM2, active compounds read low 0.996 | locus YER167W, strain BCK2, active compounds read low 1 | locus YFR010W, strain ubp6, active compounds read low 0.971 | locus YGL078C, strain dbp3, active compounds read low 1.03 | locus YGL086W, strain mad1, active compounds read low 1.03 | locus YGL167C, strain pmr1, active compounds read low 1.01 | locus YGL173C, strain kem1, active compounds read low 1.01 | locus YGL227W, strain vid30, active compounds read low 0.992 | locus YGL240W, strain doc1, active compounds read low 0.983 | locus YGL248W, strain PDE1, active compounds read low 1.01 | locus YGL253W, strain hxk2, active compounds read low 0.987 | locus YGR078C, strain PAC10, active compounds read low 0.988 | locus YGR135W, strain pre9, active compounds read low 1.04 | locus YGR229C, strain SMI1, active compounds read low 1 | locus YGR252W, strain gcn5, active compounds read low 1.07 | locus YHR013C, strain ard1, active compounds read low 1.03 | locus YHR027C, strain rpn1, active compounds read low 1.01 | locus YHR030C, strain SLT2, active compounds read low 1.01 and 0.994 | locus YHR079C, strain IRE1 (second series), active compounds read low 1.03 | locus YHR079C, strain IRE1, active compounds read low 0.991 | locus YHR094C, strain hxt1, active compounds read low 1.03 | locus YHR129C, strain ARP1, active compounds read low 1 | locus YHR142W, strain chs7, active compounds read low 1.02 | locus YHR200W, strain rpn10, active compounds read low 1.02 | locus YIL066C, strain RNR3, active compounds read low 1.02 | locus YIL073C, strain SPO22, active compounds read low 1.01 | locus YIL125W, strain kgd1, active compounds read low 1.02 | locus YIR030C, strain dcg1, active compounds read low 1.03 | locus YJL092W, strain hpr5, active compounds read low 1.01 | locus YJL095W, strain BCK1 (second series), active compounds read low 1.01 | locus YJL095W, strain BCK1, active compounds read low 1.03 and 0.99 | locus YJL115W, strain asf1, active compounds read low 0.994 | locus YJL129C, strain trk1, active compounds read low 1.02 | locus YJL134W, strain LCB3, active compounds read low 1.01 | locus YJL154C, strain vps35, active compounds read low 0.988 | locus YJL164C, strain tpk1, active compounds read low 1.01 | locus YJL166W, strain qcr8, active compounds read low 1.03 | locus YJL168C, strain set2, active compounds read low 1.02 | locus YJL187C, strain SWE1 (second series), active compounds read low 1.01 | locus YJL187C, strain SWE1, active compounds read low 1.02 | locus YJR043C, strain POL32, active compounds read low 1.01 | locus YJR066W, strain TOR1, active compounds read low 1 | locus YJR075W, strain HOC1, active compounds read low 1 | locus YKL009W, strain mrt4, active compounds read low 0.957 | locus YKL068W, active compounds read low 1 | locus YKL160W, strain elf1, active compounds read low 1.03 | locus YKR001C, strain vps1, active compounds read low 1.03 | locus YKR026C, strain gcn3, active compounds read low 0.993 | locus YKR091W, strain srl3, active compounds read low 1.01 | locus YLL001W, strain dnm1, active compounds read low 1.04 | locus YLL026W, active compounds read low 1.01 | locus YLL041C, strain sdh2, active compounds read low 0.991 | locus YLR027C, strain aat2, active compounds read low 0.992 | locus YLR039C, strain RIC1, active compounds read low 1.02 | locus YLR058C, strain SHM2, active compounds read low 1.01 | locus YLR102C, strain apc9, active compounds read low 1.02 | locus YLR113W, strain HOG1, active compounds read low 0.994 | locus YLR221C, strain rsa3, active compounds read low 1.07 | locus YLR258W, strain gsy2, active compounds read low 1.01 | locus YLR262C, strain YPT6 (second series), active compounds read low 1.01 | locus YLR262C, strain YPT6, active compounds read low 1.01 | locus YLR268W, strain sec22, active compounds read low 1.03 | locus YLR320W, strain mms22, active compounds read low 1.05 | locus YLR330W, strain CHS5, active compounds read low 1.01 | locus YLR342W, strain FKS1 (second series), active compounds read low 1.02 | locus YLR342W, strain FKS1, active compounds read low 1 | locus YLR357W, strain rsc2, active compounds read low 0.984 | locus YLR370C, strain arc18, active compounds read low 1.02 | locus YLR371W, strain rom2, active compounds read low 1.02 | locus YLR384C, strain iki3, active compounds read low 1 | locus YLR418C, strain cdc73, active compounds read low 1.1 | locus YML016C, strain PPZ1, active compounds read low 1 | locus YML032C, strain rad52, active compounds read low 1.03 | locus YML120C, strain ndi1, active compounds read low 1.04 | locus YML124C, strain tub3, active compounds read low 1.04 | locus YMR058W, strain fet3, active compounds read low 0.99 | locus YMR078C, strain ctf18, active compounds read low 1.03 | locus YMR125W, strain sto1, active compounds read low 0.981 | locus YMR129W, active compounds read low 0.991 | locus YMR205C, strain PFK2, active compounds read low 1.03 | locus YMR223W, strain ubp8, active compounds read low 1.05 | locus YMR231W, strain pep5, active compounds read low 0.997 | locus YMR263W, strain SAP30, active compounds read low 1.01 and 1 | locus YMR307W, strain GAS1, active compounds read low 1.03 and 0.994 | locus YNL067W, strain RPL9B, active compounds read low 1.01 | locus YNL071W, strain lat1, active compounds read low 0.991 | locus YNL128W, strain TEP1, active compounds read low 1.02 and 0.983 | locus YNL175C, strain NOP13, active compounds read low 0.989 | locus YNL183C, strain NPR1, active compounds read low 0.946 | locus YNL197C, strain WHI3, active compounds read low 0.976 | locus YNL209W, strain ssb2, active compounds read low 1.01 | locus YNL224C, strain SQS1, active compounds read low 0.995 | locus YNL233W, strain BNI4, active compounds read low 1.02 | locus YNL248C, strain rpa49, active compounds read low 0.914 | locus YNL250W, strain rad50, active compounds read low 1.03 | locus YNL271C, strain bni1, active compounds read low 1.02 | locus YNL298W, strain CLA4, active compounds read low 1.04 | locus YNL307C, strain MCK1, active compounds read low 1.02 | locus YNL322C, strain KRE1 (second series), active compounds read low 1.01 | locus YNL322C, strain KRE1, active compounds read low 0.996 | locus YNR049C, strain mso1, active compounds read low 0.993 | locus YNR052C, strain pop2, active compounds read low 1.02 | locus YOL147C, strain pex11, active compounds read low 1.02 | locus YOR001W, strain rrp6, active compounds read low 0.934 | locus YOR061W, strain CKA2, active compounds read low 1.02 | locus YOR069W, strain VPS5, active compounds read low 1.01 | locus YOR070C, strain gyp1, active compounds read low 1.01 | locus YOR080W, strain dia2, active compounds read low 1.01 | locus YOR083W, strain WHI5 (second series), active compounds read low 0.978 | locus YOR083W, strain WHI5, active compounds read low 1.05 | locus YOR106W, strain vam3, active compounds read low 1.06 | locus YOR136W, strain idh2, active compounds read low 1.03 | locus YOR144C, strain elg1, active compounds read low 1.05 | locus YOR184W, strain ser1, active compounds read low 1.08 | locus YOR231W, strain MKK1, active compounds read low 1 | locus YOR265W, strain rbl2, active compounds read low 1.01 | locus YOR270C, strain vph1, active compounds read low 1.04 | locus YOR290C, strain snf2, active compounds read low 1.03 | locus YOR316C, strain cot1, active compounds read low 1.04 | locus YPL051W, strain arl3, active compounds read low 1.02 | locus YPL055C, strain LGE1, active compounds read low 1 | locus YPL078C, strain atp4, active compounds read low 0.991 | locus YPL106C, strain sse1, active compounds read low 1.04 | locus YPL240C, strain hsp82, active compounds read low 1 | locus YPL256C, strain CLN2, active compounds read low 0.992 | locus YPR119W, strain clb2, active compounds read low 1.03 | locus YPR141C, strain kar3, active compounds read low 1.01 | locus YPR163C, strain tif3, active compounds read low 1.02 | locus YPR167C, strain met16, active compounds read low 1.02 | strain wtn01, active compounds read low 1.06
active: locus YKL085W, strain MDH1 (second series), active compounds read low 1.08 [resistant] | locus YKL085W, strain MDH1, active compounds read low 1.08 [resistant]
